# SENP7 block: inhibitors of human SENP7 protease | AID 434973 | inhibition, % at 5 µM | 330,000 tested, 1.5% active | Q9BQF6 | recombinant SENP7, Z-RLRGG-aminoluciferin luminescence, 40 min;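 active = inhibition above about 50% at the single test dose, limit read from the data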;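 also: plate controls were DMSO with enzyme for no effect and no enzyme buffer wells for full effect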
# SENP8 block-1: SENP8 protease inhibition; Q96LD8; purified SENP8, Z-RLRGG-aminoluciferin cleavage, luminescence; inhibition, % at 10 µM; 330,000 tested, 1.2% active; AID 2540; in the data active = inhibition above about 50%
# Target sequence (Q96LD8 whole entry, looked up): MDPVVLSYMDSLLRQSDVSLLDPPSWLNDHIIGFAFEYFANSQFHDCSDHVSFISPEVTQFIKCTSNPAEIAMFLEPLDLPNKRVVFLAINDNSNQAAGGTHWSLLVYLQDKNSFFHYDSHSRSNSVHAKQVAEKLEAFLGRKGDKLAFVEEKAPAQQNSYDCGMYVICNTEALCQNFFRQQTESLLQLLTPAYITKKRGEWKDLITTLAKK
# SENP6 inh: inhibitors of human SENP6 protease. Recombinant SENP6 catalytic domain, aminoluciferin luminescence. Q9GZR1. 330,000 tested, 1.8% active. inhibition, % at 10 µM;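 active = inhibition above about 50% at the single tested dose, limit read from the data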;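 also: plate controls were DMSO wells with enzyme for no effect and DMSO wells lacking enzyme for full effect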
# Target sequence (Q9GZR1 628-1112 limits assumed): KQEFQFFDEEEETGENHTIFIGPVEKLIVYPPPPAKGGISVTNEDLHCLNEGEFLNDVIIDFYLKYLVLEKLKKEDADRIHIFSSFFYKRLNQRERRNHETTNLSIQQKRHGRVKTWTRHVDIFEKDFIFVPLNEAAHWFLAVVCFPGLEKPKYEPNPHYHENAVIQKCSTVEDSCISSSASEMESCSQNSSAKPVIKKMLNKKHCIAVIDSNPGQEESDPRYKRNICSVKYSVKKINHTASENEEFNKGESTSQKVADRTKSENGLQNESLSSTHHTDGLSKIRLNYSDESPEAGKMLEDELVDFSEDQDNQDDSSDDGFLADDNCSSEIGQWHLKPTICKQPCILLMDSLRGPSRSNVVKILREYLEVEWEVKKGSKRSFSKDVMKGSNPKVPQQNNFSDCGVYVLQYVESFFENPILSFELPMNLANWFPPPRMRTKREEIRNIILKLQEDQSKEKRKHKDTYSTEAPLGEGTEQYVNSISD
# Platelet DG rel: platelet dense granule release activity; human platelet-rich plasma, SFLLRN dense granule ATP release, luminescence; inhibition, %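 (compounds screened at 7.5 µM in platelet-rich plasma)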; 300,000 tested, 0.22% active;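 active = mean replicate score, as percent of positive control, at or above 50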
# SENP8 block-2: SENP8 (human) protease inhibition; Q96LD8; recombinant SENP8, Nedd8 substrate fluorescence; inhibition, % at 20 µM; 360,000 tested, 0.64% active; AID 602440; in the data active = inhibition mostly above about 40%, no sharp cut-off; inactive = mostly below about 27%
# SENP8 conf-1: confirmation of human SENP8 protease inhibitors; shares compounds with SENP7 block; Recombinant SENP8, Z-RLRGG-aminoluciferin luminescence, 60 min; inhibition, % at 12.5 µM; 6,200 tested, 40% active;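 active = mean inhibition across replicates above about 50%, limit read from the data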
# SENP6 conf: confirmation of human SENP6 protease inhibitors | AID 488915 | shares compounds with SENP7 block | inhibition, % at 12.5 µM | recombinant SENP6, Z-RLRGG-aminoluciferin luminescence | 6,200 tested, 58% active
# SENP7 conf: confirmation of human SENP7 protease inhibitors; shares compounds with SENP7 block; recombinant SENP7, Z-RLRGG-aminoluciferin luminescence, 40 min; inhibition, % at 12.5 µM; 6,200 tested, 69% active; AID 488917
# Casp3 SENP sel: selectivity test for SENP inhibitors: human caspase-3 inhibition. shares compounds with SENP7 block. purified caspase-3, Z-DEVD-aminoluciferin luminescence, 60 min. inhibition, % at 12.5 µM. 6,200 tested, 60% active;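 active = mean inhibition above about 50%, limit read from the data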;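 also: plate controls were enzyme with DMSO for no effect and wells without caspase-3 for full effect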
# SENP luc ctr: luminescence interference (SENP counter-screen). Pre-incubated SENP8/Z-RLRGG-aminoluciferin, luciferase luminescence interference. AID 488919. inhibition, % at 12.5 µM. shares compounds with SENP7 block. 6,200 tested, 39% active;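 active = mean inhibition above about 50% when retested at one dose, limit read from the data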;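 also: plate controls were DMSO wells with completed reaction for no effect and substrate without enzyme for full effect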
# SENP8 conf-2: confirmation of human SENP8 protease inhibitors. AID 624319. 1,400 tested, 15% active. inhibition, % at 25 µM. shares compounds with SENP8 block-2. purified SENP8, Nedd8-AMC/pro-Nedd8 cleavage fluorescence, 30 min; in the data active = inhibition mostly above about 39%, no sharp cut-off; inactive = mostly below about 34%
# Starred values were filed as active, the others as inactive; x = no result given. Compounds with a hit are over-represented: about 2.4% of the library has one in this group of screens.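 The calls were made as follows, unless noted: active = mean inhibition above about 50% in the one-dose retest (limit read from the data); inactive = the rest.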
SMILES,SENP7 block,SENP8 block-1,SENP6 inh,Platelet DG rel,SENP8 block-2,SENP8 conf-1,SENP6 conf,SENP7 conf,Casp3 SENP sel,SENP luc ctr,SENP8 conf-2
CCN(C(=O)COC(=O)c1cnc(C)cn1)C1CCCCC1,5.7,3.6,8.7,-3.7,40.5*,x,x,x,x,x,4.5
N/C(=N\OC(=O)c1ccco1)c1ccc(Cl)cc1,88.2*,79.3*,93.5*,-4.0,5.0,23.2,11.7,29.8,37.8,30.0,x
CCC(C)[C@H](NC(=O)Nc1cccc(Cl)c1)C(=O)O (some centres not stated),-0.5,-6.4,-25.1,3.0,47.5*,x,x,x,x,x,16.0
CC(C)Cn1c(N)c(C(=O)NCC2CCCO2)c2nc3ccccc3nc21 (configuration not stated),-1.6,76.5*,76.3*,4.6,-454.8,5.0,15.8,6.3,-2.5,-2.8,x
OCC1OC(Oc2c[nH]c3ccccc23)C(O)C(O)C1O (configuration not stated),13.3,-3.0,-0.7,-2.0,-219.7,x,x,x,x,x,x
CC(=O)N1N=C(c2cccc([N+](=O)[O-])c2)OC1c1ccc(Br)cc1 (configuration not stated),2.6,-7.8,-12.7,-5.7,16.8,x,x,x,x,x,x
CCOC(=O)C1=C(C)OC2(O)c3ccccc3C(=O)C12O (configuration not stated),46.4,64.4*,68.7*,22.5,95.7*,24.8,88.5*,82.3*,-3.6,-1.1,98.6*
CCc1cc(CNC(=O)C2CCC(=O)N(CCc3cccc(F)c3)C2)on1 (configuration not stated),-4.2,0.5,-2.3,-0.5,5.5,x,x,x,x,x,x
CCOc1ccc(NS(=O)(=O)c2ccc(Cl)c(N=Nc3c(O)[nH]c(=S)[nH]c3=O)c2)cc1Br,x,x,x,x,40.0*,x,x,x,x,x,29.8
COC(=O)c1[nH]c2cccc(Cl)c2c1NC(=O)CN1CCN(CCO)CC1,100.9*,0.7,13.5,-9.8,-16.6,11.2,9.9,0.2,-3.7,-3.2,x
COC(=O)c1ccc(NC(=O)C(=O)c2cccn2C)cc1,95.4*,93.1*,94.6*,73.2*,30.1*,94.5*,97.1*,102.3*,97.4*,80.1*,16.2
O=C(COC(=O)c1ccc([N+](=O)[O-])s1)NCCc1ccccc1,26.3,68.2*,62.1*,x,51.3*,84.4*,86.1*,42.0,13.7,0.1,80.1*
Cc1cc(Br)ccc1NC(=O)c1ccccc1-c1ccccc1,13.6,2.3,10.6,-13.4,17.7,x,x,x,x,x,x
COc1ccc2occ(C(=O)c3ccc(N)cc3)c2c1,52.8*,47.6,40.4,0.5,-38.0,54.8*,54.4*,82.4*,44.5,64.7*,x
Brc1ccc2nc(-c3c[nH]c4ccccc34)cn2c1,24.3,79.2*,81.3*,6.1,-157.0,48.9,89.5*,96.9*,67.5*,89.8*,x
CCC(=O)O/N=C(\N)c1ccc(Oc2cc(C)c(Cl)c(C)c2)c([N+](=O)[O-])c1,-8.9,1.2,-4.9,17.7,10.6,x,x,x,x,x,x
Cc1ccc2[nH]c3c(c2c1)CN(C(=O)CN1CCCCC1)CC3,-8.9,-11.5,1.9,-3.8,x,x,x,x,x,x,x
Cc1nc2ccc(NC(=O)c3cc([N+](=O)[O-])cc([N+](=O)[O-])c3Cl)cc2s1,x,x,x,x,40.8*,x,x,x,x,x,25.9
Cc1nn2cc(-c3ccc(Cl)cc3)cnc2c1Cl,75.9*,-9.5,-27.1,17.7,14.9,10.2,8.2,19.3,35.8,7.1,x
Cc1cc(C2=NNC(=NC3CCCCC3)SC2)c(C)n1-c1c(C)n(C)n(-c2ccccc2)c1=O,-2.2,-0.6,-0.9,8.5,14.8,x,x,x,x,x,x
CC(=O)Nc1ccc(NC(=O)c2ccccc2S(=O)(=O)c2ccc([N+](=O)[O-])cc2)cc1,-9.3,-12.6,2.2,0.9,11.1,x,x,x,x,x,x
CC(C)c1ccc(NC2CCCN(C(=O)CCn3cnnn3)C2)cc1 (configuration not stated),-4.0,-7.9,-8.6,-3.1,7.6,x,x,x,x,x,x
O=C(NCCCCc1ccccc1)C1CCCC1,3.3,8.2,-23.2,-0.4,-5.5,x,x,x,x,x,x
CC(=O)N1N=C(c2ccccc2)OC1c1ccc([N+](=O)[O-])s1 (configuration not stated),32.8,32.7,65.7*,-0.5,61.2*,15.1,24.4,-0.2,-0.9,-1.2,39.1*
CCOC(=O)C1CCN(C(=O)c2ccc3c(=O)n4nc(Nc5ccccc5)sc4nc3c2)CC1,x,x,x,x,-417.0,x,x,x,x,x,x
SMILES,SENP7 block,SENP8 block-1,SENP6 inh,Platelet DG rel,SENP8 block-2,SENP8 conf-1,SENP6 conf,SENP7 conf,Casp3 SENP sel,SENP luc ctr,SENP8 conf-2
Cc1[nH][nH]c(=O)c1N=Nc1ccccc1Cl,-2.5,-4.3,16.0,15.3,32.8,x,x,x,x,x,x
CN(N=Cc1cccc2cccnc12)c1ccc([N+](=O)[O-])cc1[N+](=O)[O-],x,x,x,x,41.4*,x,x,x,x,x,10.0
O=C(COC(=O)c1ccc([N+](=O)[O-])s1)NNC(=O)c1ccccc1,44.9,74.6*,70.4*,x,48.3*,4.8,88.3*,48.5,49.2,1.0,86.2*
CC(C)(C)CN1CCC(Oc2cccc(C(=O)N3CCC[C@H]3CO)c2)CC1,14.7,-5.7,3.6,-6.0,7.0,x,x,x,x,x,x
Nc1nnc2c(n1)CCCC2,36.4,49.5,56.2*,0.5,87.8*,6.2,60.7*,35.5,19.0,-5.9,62.9*
Cc1ccc(O)c(-c2cc(-c3ccc(F)cc3)no2)c1,80.9*,57.2*,76.9*,17.7,-314.4,23.9,68.5*,55.8*,68.1*,3.7,x
CSc1ncnc2c1ncn2CCCNCc1ccc2c(c1)OCO2,x,x,x,x,23.2,x,x,x,x,x,x
COc1cc(NC(=S)Nc2cccc(Cl)c2Cl)c(OC)cc1Cl,-6.2,-8.3,-18.2,3.9,21.7,x,x,x,x,x,x
Cc1cccc(NC(=O)c2cccc(S(=O)(=O)Nc3ccccc3C(=O)O)c2)c1,1.4,-11.0,8.1,-3.1,0.7,x,x,x,x,x,x
Fc1cccc(/C=N/N=C/c2cccc(F)c2)c1,38.2,15.3,31.4,-22.1,3.8,x,x,x,x,x,x
